Source: PubChem BioAssay (Broad Institute)
A selection: hits, their analogues and other compounds. The true share with any hit is near 1.8%.
F508del corr = F508del CFTR correction, initial screen, CFBE line, single point; hit rate 0.36% among 350,000; CFBE cells, YFP halide quenching; stimulated with forskolin plus potentiator P3; % fluorescence drop versus neutral controls; AID 720511, 2013; activity (quench increase), % at 7.58 µM;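 active means mean added fluorescence quench of at least 8% versus neutral control, with both replicates also reaching 8%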;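 further: cells transiently co-express mutant CFTR-F508del with the halide-sensitive YFP; corrector assay measuring rescue of mutant channel to the surface after 24 h compound exposure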
INS-1E GSIS act = GLuc luminescence reporter in INS-1E cells, primary screen for activators of glucose-dependent secretion of insulin; INS-1E GLuc reporter insulin secretion, 2-3 h; activation, % at 16.6 µM; hit rate 0.61% among 370,000;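 active means lowest replicate activation of at least 40%, so every replicate reaches that level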
RAD52 inh = RAD52 DNA annealing inhibitors, primary screen, biochemical, FRET, single point, set 2; DNA repair protein RAD52 homolog (Homo sapiens), P43351; recombinant RAD52 DNA annealing, FRET fluorescence; inhibition, % at 18.7 µM; hit rate 0.46% among 360,000; AID 651710, 2012;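 active means every replicate showing at least 50% inhibition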
Target sequence (P43351 whole entry, looked up): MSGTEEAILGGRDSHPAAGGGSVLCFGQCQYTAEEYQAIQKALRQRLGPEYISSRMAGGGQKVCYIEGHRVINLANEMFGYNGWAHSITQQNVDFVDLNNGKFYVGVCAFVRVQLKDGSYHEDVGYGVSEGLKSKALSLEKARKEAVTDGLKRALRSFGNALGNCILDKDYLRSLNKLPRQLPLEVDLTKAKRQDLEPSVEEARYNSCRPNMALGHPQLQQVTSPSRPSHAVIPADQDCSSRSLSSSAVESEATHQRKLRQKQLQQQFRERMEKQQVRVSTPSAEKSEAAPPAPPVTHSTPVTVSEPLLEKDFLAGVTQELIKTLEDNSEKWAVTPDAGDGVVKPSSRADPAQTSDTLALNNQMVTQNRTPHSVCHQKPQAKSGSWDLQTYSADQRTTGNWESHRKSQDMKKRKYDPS
LGR2 inh = inhibitors of bursicon-induced LGR2 CRE-luciferase signal, primary screen, cell-based, HEK293, CRE-luciferase reporter, bursicon stimulation. hit rate 0.35% among 380,000. bursicon-stimulated, 4 h. inhibition, % at 9.99 µM. Drosophila bursicon receptor LGR2 (rickets);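 active means drop in luminescence signal, shown as inhibition above about 50% in the replicate tests, limit read from the data, passing the limit was not always enough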;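 further: agonist challenge used bursicon conditioned medium at about half maximal strength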
EWS-Fli inh = EWS/Fli-driven NR0B1 reporter inhibitors, primary screen, A673 cells, NR0B1 luciferase, luminescence, MLPCN library; viability-normalised; inhibition, % at 12.6 µM; hit rate 0.67% among 350,000; AID 651661, 2012;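 active means mean inhibition of at least 50% after viability correction, with every replicate also passing that limit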;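 further: firefly luciferase signal divided by Alamar Blue viability fluorescence both relative to DMSO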
RAD54 inh = inhibitors of human RAD54 branch migration, primary screen, biochemical, fluorescence, single point. AID 602329, 2012. inhibition, % at 10.4 µM. RAD54 Holliday junction branch migration, FAM/BHQ fluorescence. hit rate 0.14% among 360,000;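 active means mean normalized replicate activity at least 40 and at least half of replicates scoring 40 or more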;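 further: inhibitors cause a drop in the FAM fluorescence signal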
DNA binder FP = DNA-binding compounds via dye displacement, dose response, artefact control for RAD52 inhibitor project, biochemical, fluorescence polarization, cherry-pick; AC50, µM; hit rate 8% among 1,000; Salmon sperm DNA/acridine orange FP displacement; shares compounds with RAD52 inh;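 active means fitted half-maximal concentration for signal loss at or below twice the highest dose tested, in every separate run, actives reach about 64 µM in these data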
Hits are given with their value; - = inactive; ? = inconclusive; . = not tested or not shown.

SMILES	F508del corr	INS-1E GSIS act	RAD52 inh	LGR2 inh	EWS-Fli inh	RAD54 inh	DNA binder FP
CCCn1c(N)c(N(CCOC)C(=O)c2cccc(Cl)c2)c(=O)[nH]c1=O	-	-	-	-	-	-	.
O=C(NCC1CCCO1)c1nnc(Cc2ccc(F)cc2)o1 (stereo not drawn)	-	-	53	-	-	-	-
CC(=O)NCCc1nc2ccccc2n1CCOc1ccccc1	-	-	-	-	-	-	.
COc1ccc2nc(C)cc(N/N=C/c3ccccc3)c2c1	.	.	.	.	.	-	.
Cc1nc(NC(=O)c2ccc(-c3cc4ccccc4oc3=O)cc2)ccc1Br	.	-	.	-	-	.	.
CC[C@H](C)Cc1cn([C@@H](CCCCN)C(=O)NCCCCCCCCCCC(=O)N2CCNCC2)nn1	-	40	77	-	-	-	-
Fc1ccc(CCNC(=S)Nc2ccc(F)cc2)cc1	-	.	-	-	-	-	.
C#CCOCCOCCOCCNc1nc(N2CCN(C(=O)C([C@@H](C)O)n3cc([C@@H](N)CCCCN)nn3)CC2)nc(N2CCN(C(=O)[C@H](CCCCN)n3cc([C@@H](N)[C@H](C)CC)nn3)CC2)n1 (stereo partly drawn)	-	-	72	-	-	-	-
C#CCOCCOCCOCCNc1nc(N2CCN(C(=O)[C@H](CCCCN)n3cc([C@@H](N)C(C)CC)nn3)CC2)nc(N2CCN(C(=O)[C@H](Cc3ccc(O)cc3)n3cc([C@@H](N)CC(C)C)nn3)CC2)n1 (stereo partly drawn)	-	-	92	-	-	-	-
OC(CNCCc1ccc(Cl)cc1)COc1ccc2ccccc2c1 (stereo not drawn)	-	-	53	-	-	-	-
COC(=O)C1=CN(c2ccc(OC)cc2)C(N)=C(C#N)C1c1ccccc1F (stereo not drawn)	-	-	-	-	-	.	.
CN(C)CCCn1c2c3ccccc3ccc2c2oc(=O)c3ccccc3c21	-	80	64	-	?	.	-
COc1ccc(CC(C#N)(CO)c2nc3ccccc3[nH]2)cc1 (stereo not drawn)	.	-	.	-	.	.	.
C#CCOCCOCCOCCNc1nc(N2CCN(C(=O)[C@H](CCCN=C(N)N)n3cc(C(N)[C@@H](C)CC)nn3)CC2)nc(N2CCN(C(=O)[C@H](CCCCN)n3cc([C@@H](N)CC(N)=O)nn3)CC2)n1 (stereo partly drawn)	-	-	66	-	-	-	-
CO[C@@H]1CN(C)C(=O)c2cc(NS(C)(=O)=O)ccc2OC[C@@H](C)N(CC2CC2)C[C@@H]1C	-	-	-	-	-	-	.
C[C@H]1CCCCO[C@@H](CN(C)Cc2ccc3c(c2)OCO3)[C@@H](C)CN([C@@H](C)CO)C(=O)c2cc(NC(=O)Nc3ccc(C(F)(F)F)cc3)ccc2O1	-	-	-	-	-	-	.
CCCCCCCCCCCC1N=C(N)NC(CCCO)=C1C(=O)OC (stereo not drawn)	-	.	88	.	-	.	?
O=C(CN1CCOCC1)NCC[C@H]1CC[C@@H](NC(=O)Nc2ccc(F)cc2)[C@@H](CO)O1	-	-	-	-	-	-	.
C#CCOCCOCCOCCNc1nc(N2CCN(C(=O)[C@H](CCCCN)n3cc(CN)nn3)CC2)nc(N2CCN(C(=O)[C@H](CCC(=O)O)n3cc([C@@H](N)CCCCN)nn3)CC2)n1	-	-	61	-	-	-	-
COc1cc2c(cc1OC)C(c1ccccc1N)=NCC2	-	-	61	-	-	-	-
